Potency and outcome data for 73 molecules are collected here from PubChem BioAssay (NCATS).

Calls of active or inactive are those of the source. A call without a number means that no potency is given here. Unless noted, calls follow the shape of the dose curve; as a rule, active = well fitted inhibition curve with a large enough effect; inconclusive = small, poorly fitted or top-dose-only effect; inactive = no such curve, though single readings can be large or run the other way.

In assay [1] the target is Pyruvate kinase (Leishmania mexicana) (UniProt Q27686). As to the kind of experiment: qHTS Validation Assay for Inhibitors of Leishmania Mexicana Pyruvate Kinase (AID 945). Put shortly:
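Compounds are tested as eight-point concentration series. Reactions contain 0.2 nM LmPYK E451W, 0.5 mM PEP, 0.1 mM ADP, 7 mM MgCl2 and 50 mM KCl at pH 7.2, run 1 h at room temperature, then read by PKLight luminescence.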

Assay [2] deals with Pyruvate kinase PKM (Homo sapiens) (UniProt P14618). As to the kind of experiment: qHTS Assay for Activators of Human Muscle Pyruvate Kinase (AID 954; active = well fitted curve in the direction sought with a large enough effect, not every such curve was filed as active). In outline:
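Luminescence from a luciferase ATP-detection/stop reagent reported PKM2 activity. Reactions contained 0.1 nM purified human enzyme, 0.5 mM PEP, 0.1 mM ADP and 7 mM MgCl2 at pH 7.2, run 1 h at RT.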
Background: qHTS replaces the single test concentration by a dilution series.

Pyruvate kinase (Leishmania mexicana), sequence (Q27686 2-499 E452W): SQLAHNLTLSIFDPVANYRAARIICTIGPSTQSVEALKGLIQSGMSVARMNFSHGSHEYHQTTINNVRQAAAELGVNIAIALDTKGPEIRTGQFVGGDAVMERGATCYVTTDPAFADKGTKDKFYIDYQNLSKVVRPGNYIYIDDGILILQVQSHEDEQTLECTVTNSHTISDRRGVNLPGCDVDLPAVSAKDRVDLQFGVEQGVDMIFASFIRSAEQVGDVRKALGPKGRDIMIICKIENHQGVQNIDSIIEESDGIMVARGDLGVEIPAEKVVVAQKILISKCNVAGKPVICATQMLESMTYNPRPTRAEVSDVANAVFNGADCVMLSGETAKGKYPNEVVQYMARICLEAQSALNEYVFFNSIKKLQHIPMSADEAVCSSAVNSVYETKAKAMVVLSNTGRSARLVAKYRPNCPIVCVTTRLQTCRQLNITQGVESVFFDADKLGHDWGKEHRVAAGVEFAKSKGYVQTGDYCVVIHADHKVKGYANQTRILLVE
Pyruvate kinase PKM (Homo sapiens), sequence (P14618 whole entry, looked up): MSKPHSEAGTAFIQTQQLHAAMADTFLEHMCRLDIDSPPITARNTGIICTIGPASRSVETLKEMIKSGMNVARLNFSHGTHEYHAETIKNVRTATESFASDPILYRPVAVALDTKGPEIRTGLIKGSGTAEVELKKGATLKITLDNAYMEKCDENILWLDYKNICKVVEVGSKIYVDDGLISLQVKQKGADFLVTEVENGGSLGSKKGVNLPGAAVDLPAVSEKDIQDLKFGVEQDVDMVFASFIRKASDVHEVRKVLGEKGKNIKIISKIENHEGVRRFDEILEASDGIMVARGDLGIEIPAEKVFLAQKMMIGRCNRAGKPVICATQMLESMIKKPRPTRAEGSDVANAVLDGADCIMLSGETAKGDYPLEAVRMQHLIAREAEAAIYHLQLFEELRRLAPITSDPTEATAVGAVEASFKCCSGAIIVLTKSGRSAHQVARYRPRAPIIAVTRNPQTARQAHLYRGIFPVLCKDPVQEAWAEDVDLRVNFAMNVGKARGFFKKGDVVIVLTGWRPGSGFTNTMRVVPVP

As to `NC(N)=NC(N)=Nc1ccccc1`, the Potency result in assay [1] is “inactive”. The molecule was classed as inactive in assay [2].

Consider `CCN(c1nc(N)c(C(=O)N=C(N)N)nc1Cl)C(C)C`, for which the Potency result in assay [1] is “inactive”. Besides, in assay [2], the call was inactive.

As for `CCCn1c(=O)c2[nH]c(-c3ccc(S(=O)(=O)O)cc3)nc2n(CCC)c1=O`, the Potency result in assay [1] is “inactive”. In assay [2], the outcome was inactive.

As for `Cc1nc2c(OCc3ccccc3)cccn2c1CC#N`, the Potency result in assay [1] was “inactive”. Also, in assay [2], the molecule was called inactive.

For the molecule `CCCn1c(=O)c2[nH]c(C3CCCC3)nc2n(CCC)c1=O`, the Potency result in assay [1] was “inactive”. Also, the molecule was classed as inactive in assay [2].

Regarding `CCN1C(=O)C=CC1=O`, the Potency result in assay [1] is “inactive”. The molecule was called inactive in assay [2].

For the molecule `NC1(C(=O)O)CC1`, the Potency result in assay [1] was “inactive”. The molecule was called inactive in assay [2].

Take `COc1ccccc1N1CCN(CCCCNC(=O)c2ccc3ccccc3c2)CC1`: the Potency entry in assay [1] is “inactive”. For the same molecule, in assay [2], the outcome was inactive.

For the molecule `Cc1cc2c(cc1Cl)N(C(=O)Nc1ccnc3ccccc13)CC2`, the Potency result in assay [1] is “inactive”. The result in assay [2] was inactive.

`CC(N)=O`: the Potency result in assay [1] was “inactive”. The outcome in assay [2] was inactive.

In the case of `N=C(N)SCCc1cnc[nH]1`, in assay [1], the Potency entry was “inactive”. Also, in assay [2], the outcome was inactive.

For the molecule `CC(C)NC[C@H](O)COc1ccc(CC(N)=O)cc1`, the Potency entry in assay [1] was “inactive”. Besides, the result in assay [2] was inactive.

As for `CC[C@@H]1Cc2cc(O)ccc2C2=C1c1ccc(O)cc1C[C@H]2CC`, in assay [1], the Potency result was “inactive”. The result in assay [2] was inactive.

On to `CCCCOC(=O)NS(=O)(=O)c1sc(CC(C)C)cc1-c1ccc(Cn2c(CC)nc3c(C)cc(C)nc32)cc1`, for which the Potency result in assay [1] was “inactive”. Moreover, the molecule was classed as inactive in assay [2].

Turning to `CCCCCCCCCCCCCCC[C@H](O)[C@H](N)CO`, in assay [1], the Potency entry is “inactive”. Besides, the molecule was classed as inactive in assay [2].

For `CC(=O)N[C@@H](Cc1c[nH]c2ccccc12)C(=O)OCc1cc(C(F)(F)F)cc(C(F)(F)F)c1`, the Potency result in assay [1] was “inactive”. Moreover, the result in assay [2] was inactive.

`CCCC(=O)NCCc1c2n(c3ccc(OC)cc13)CCCc1ccccc1-2`: the Potency result in assay [1] was “inactive”. Further, the molecule was classed as inactive in assay [2].

For `CN(C)S(=O)(=O)c1ccc2c(c1)/C(=C/c1cc3c([nH]1)CCCC3)C(=O)N2`, the Potency result in assay [1] was “inactive”. For the same molecule, the molecule was called inactive in assay [2].

As to `NC(=Nc1ccccc1)NC(=O)c1nc(Cl)c(N)nc1N`, the Potency result in assay [1] was “inactive”. Further, the molecule was called inactive in assay [2].

Regarding `Clc1nccc2c1ccc1ccccc12`, in assay [1], the Potency entry is “inactive”. In addition, in assay [2], the result was inactive.

Turning to `C=CC[C@H](N)C(=O)O`, the Potency entry in assay [1] is “inactive”. Further, the result in assay [2] was inactive.

For the molecule `O=C(O)Cc1ccc(O)c(O)c1`, in assay [1], the Potency entry was “inactive”. Besides, the outcome in assay [2] was inactive.

On to `N[C@@H](Cc1ccc(O)c(I)c1)C(=O)O`, for which the Potency result in assay [1] was “inactive”. In addition, in assay [2], the outcome was inactive.

On to `C#CCn1c(=O)c2c(ncn2C)n(C)c1=O`, for which the Potency entry in assay [1] is “inactive”. Besides, the molecule was classed as inactive in assay [2].

Turning to `O=C(O)C1CCNCC1`, in assay [1], the Potency result was “inactive”. Besides, in assay [2], the molecule was called inactive.

On to `COC(=O)[C@H](NC(=O)c1cc(-c2ccccc2)nc2ccccc12)c1ccccc1`, for which the Potency entry in assay [1] is “inactive”. In assay [2], the molecule was called inactive.

With `COc1cc(CC(=O)O)ccc1O`, in assay [1], the Potency entry was “inactive”. Moreover, in assay [2], the result was inactive.

`O=S(=O)(c1cccc2c(Cl)cccc12)N1CCCNCC1`: the Potency result in assay [1] was “inactive”. In assay [2], the outcome was inactive.

Take `N[C@@H](CS(=O)O)C(=O)O`: in assay [1], the Potency result was “inactive”. Moreover, in assay [2], the call was inactive.

Consider `NOCC(=O)O`, for which, in assay [1], the Potency entry was “inactive”. Further, the molecule was classed as inactive in assay [2].

As for `O=c1[nH]c(=O)c2nc3ccccc3nc2[nH]1`, in assay [1], the Potency result is “inactive”. In addition, in assay [2], the call was inactive.

`COc1ccc(-c2ccc(N)[n+](CCCC(=O)O)n2)cc1`: in assay [1], the Potency result was “inactive”. Also, the outcome in assay [2] was inactive.

In the case of `c1ccc(CN2CCC3(CCCc4ccccc43)CC2)cc1`, in assay [1], the Potency result is “inactive”. In addition, the outcome in assay [2] was inactive.

Turning to `N=C(N)c1ccccc1`, the Potency result in assay [1] is “inactive”. Moreover, the molecule was called inactive in assay [2].

As to `Cn1cc(C(=O)OCC2CCN(CCNS(C)(=O)=O)CC2)c2ccccc21`, the Potency entry in assay [1] is “inactive”. In addition, the molecule was called inactive in assay [2].

As for `CC(C)Cn1c(=O)n(C)c(=O)c2[nH]cnc21`, the Potency entry in assay [1] is “inactive”. Besides, in assay [2], the outcome was inactive.

`C/C(=C\c1ccc(C(=O)O)cc1)c1ccc2c(c1)C(C)(C)CCC2(C)C`: the Potency result in assay [1] is “inactive”. Also, the call in assay [2] was inactive.

Regarding `CC(=O)NCCc1c[nH]c2ccc(O)cc12`, in assay [1], the Potency entry was “inactive”. In addition, in assay [2], the result was inactive.

For the molecule `O=C(OCCN1CCOCC1)C1(c2ccccc2)CCCCC1`, the Potency result in assay [1] was “inactive”. Further, the molecule was called inactive in assay [2].

As for `O=C(O)C1=CCNCC1`, in assay [1], the Potency entry is “inactive”. Further, the molecule was classed as inactive in assay [2].

For `COc1cc2c(CCNC(C)=O)c[nH]c2cc1O`, the Potency result in assay [1] is “inactive”. Besides, the outcome in assay [2] was inactive.

On to `Cn1c(=O)c2[nH]c(-c3ccc(S(=O)(=O)O)cc3)nc2n(C)c1=O`, for which the Potency entry in assay [1] is “inactive”. Further, the molecule was called inactive in assay [2].

As for `NC/C=C\C(=O)O`, the Potency entry in assay [1] was “inactive”. Further, the call in assay [2] was inactive.

For the molecule `O=C1NC(=O)c2cc(Nc3ccccc3)c(Nc3ccccc3)cc21`, in assay [1], the Potency result was “inactive”. Also, the result in assay [2] was inactive.

Consider `Nc1ccc2c3c(cccc13)C(=O)NC2=O`, for which, in assay [1], the Potency entry is “inactive”. Moreover, the molecule was called inactive in assay [2].

Turning to `Cn1ccnc1`, the Potency result in assay [1] is “inactive”. For the same molecule, the outcome in assay [2] was inactive.

`COc1ccc2c(c1)c(CC(=O)O)c(C)n2Cc1ccc(Cl)cc1`: the Potency result in assay [1] is “inactive”. Moreover, in assay [2], the molecule was classed as inactive.

Regarding `N[C@@H](Cc1c[nH]c2ccccc12)C(=O)O`, the Potency entry in assay [1] is “inactive”. The outcome in assay [2] was inactive.

Consider `C[C@H](NC(=O)/C(C#N)=C/c1ccc(O)c(O)c1)c1ccccc1`, for which, in assay [1], the Potency entry was “inactive”. Also, the call in assay [2] was inactive.

As to `CC(C)(C)c1cc(/C=C(\C#N)C(N)=S)cc(C(C)(C)C)c1O`, the Potency entry in assay [1] is “inactive”. In addition, the result in assay [2] was inactive.

With `O=C(O)/C(=C/c1c(C(=O)O)[nH]c2cc(Cl)cc(Cl)c12)c1ccccc1`, the Potency entry in assay [1] was “inactive”. For the same molecule, the outcome in assay [2] was inactive.

Regarding `c1ccc2nc(C3=NCCN3)ccc2c1`, the Potency result in assay [1] was “inactive”. The molecule was classed as inactive in assay [2].

As to `O=C(N[C@@H](Cc1ccccc1)C(=O)CCl)OCc1ccccc1`, in assay [1], the Potency entry was “inactive”. Besides, the molecule was called inactive in assay [2].

For `N=C(N)c1ccc(N)cc1`, the Potency entry in assay [1] is “inactive”. In addition, the call in assay [2] was inactive.

As for `Nc1ccc(N2C(=O)c3ccccc3C2=O)c(Cl)c1`, the Potency entry in assay [1] is “inactive”. For the same molecule, the outcome in assay [2] was inactive.

Turning to `CN1CCN(c2nc3cc(C(F)(F)F)ccc3n3cccc23)CC1`, in assay [1], the Potency result is “inactive”. Moreover, the result in assay [2] was inactive.

`COc1ccc(NC(=O)c2ccc(-c3ccc(-c4noc(C)n4)cc3C)cc2)cc1N1CCN(C)CC1`: the Potency result in assay [1] is “inactive”. In addition, the molecule was called inactive in assay [2].

With `O=c1onc2cnc3ccccc3n12`, the Potency entry in assay [1] was “inactive”. In addition, the outcome in assay [2] was inactive.

As for `O=C(O)C1=CCCN(CCON=C(c2ccccc2)c2ccccc2)C1`, in assay [1], the Potency entry is “inactive”. For the same molecule, in assay [2], the result was inactive.

In the case of `O=c1[nH]c2ccccc2c2ccccc12`, the Potency entry in assay [1] was “inactive”. The outcome in assay [2] was inactive.

On to `COc1ccccc1N1CCN(CCCCN2C(=O)c3ccccc3C2=O)CC1`, for which, in assay [1], the Potency result is “inactive”. Further, the outcome in assay [2] was inactive.

`O=C(O)c1ccccc1Nc1ccccc1`: the Potency entry in assay [1] is “inactive”. For the same molecule, in assay [2], the molecule was classed as inactive.

As for `CC[N+](CC)(CC)CC(=O)Nc1c(C)cccc1C`, the Potency entry in assay [1] is “inactive”. Besides, the outcome in assay [2] was inactive.

Consider `N#C/C(=C\c1ccc(O)c(O)c1)C(=O)NCCc1ccccc1`, for which the Potency entry in assay [1] is “inactive”. Further, the call in assay [2] was inactive.

Take `CSC(=N)N`: the Potency result in assay [1] was “inactive”. The outcome in assay [2] was inactive.

`Cc1cccc(C(=O)NCN2CCN(c3ccccc3C#N)CC2)c1`: the Potency entry in assay [1] is “inactive”. Moreover, the result in assay [2] was inactive.

For the molecule `Oc1ccc(Cn2cc[nH]c2=S)cc1`, in assay [1], the Potency result is “inactive”. Besides, the molecule was classed as inactive in assay [2].

As to `O=c1ccc2c(OCCCCc3ccccc3)c3ccoc3cc2o1`, the Potency result in assay [1] was “inactive”. Moreover, the outcome in assay [2] was inactive.

Turning to `COc1cc(N)c(Cl)cc1C(=O)OCCN1CCCCC1`, in assay [1], the Potency entry is “inactive”. Besides, the call in assay [2] was inactive.

Take `N[C@H](C(=O)O)c1cc(O)cc(O)c1`: in assay [1], the Potency result is “inactive”. Moreover, the outcome in assay [2] was inactive.

As for `CCCCCCCCCCC/C=C\C(C)(C)/C=C\CCCC(=O)O`, in assay [1], the Potency result was “inactive”. In addition, in assay [2], the molecule was classed as inactive.

With `O=C1Nc2ccc(I)cc2/C1=C/c1cc(Br)c(O)c(Br)c1`, the Potency result in assay [1] is “inactive”. Also, the call in assay [2] was inactive.

In the case of `NC(N)=[N+]1CCc2ccccc2C1`, the Potency entry in assay [1] was “inactive”. For the same molecule, in assay [2], the outcome was inactive.
